Values without a mark were called inactive. No rule for the calls is given here.
Potency is read from the fitted curve at half-maximal effect.

The subject of the assay is HIV-1 nucleocapsid protein NCp7 (binding to TG oligonucleotide). The experiment in a line: HIV Nucleocapsid (AID 346).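 Also: potency is for inhibitors that block NC binding and lower polarization.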 The following applies: HIV-1 NC / fluorescein-TGTGTGTG probe, fluorescence polarization. A digest of the protocol:
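Inhibition of nucleocapsid binding to single-stranded 5'-TGTGTGTG probe (10 nM) was measured by fluorescence polarization after 1 hr at room temperature with 100 nM protein under high-salt, zinc-containing, reducing conditions.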
(In general: Fluorescence polarisation rises when a labelled molecule tumbles more slowly, as on binding a larger partner.)
As for `CC(=O)N1CCC[C@@]2(CCN(C(=O)Nc3ccccc3)C2)C1`, the Potency was above 20 µM. Consider `CN(C)Cc1ccccc1-c1cncnc1NC1CC1`, for which the Potency is above 20 µM. Then `O=c1cnc2cncnc2n1Cc1ccc(F)cc1`, with above 20 µM; and `COCC(=O)N1CCC2(CCN(Cc3ccccc3)CC2)CC1`, with above 20 µM. Take `CS(=O)(=O)N1CCC2(CCN(C(=O)Nc3cccc(F)c3)CC2)CC1`: the Potency is above 20 µM. The result for `Cc1noc(C)c1C(=O)N1CCC[C@@]2(CCN(C(=O)Nc3cccc(F)c3)C2)C1` reads above 20 µM; that for `c1cncc(-c2nc(NCCN3CCOCC3)c3ccccc3n2)c1`, above 20 µM. As for `O=C(c1cc(C(F)(F)F)cc(C(F)(F)F)c1)N1CCC2(CC1)CN(c1ccccc1)C2`, the Potency is above 20 µM. Consider `CN1CCN(c2ncc3nc(-c4ccccc4)c(=O)n(CCC#N)c3n2)CC1`, for which the Potency is above 20 µM. As for `O=c1c(-c2cccs2)nc2cnc(N3CCOCC3)nc2n1Cc1cccs1`, the Potency is above 4 µM. Consider `O=c1c(CCc2ccccc2)nc2cnc(Oc3cccc(Cl)c3)nc2n1C[C@H]1CCCO1`, for which the Potency was above 20 µM. The result for `COc1ccccc1CNc1ncnc2ccc(-c3cccnc3)cc12` reads above 20 µM; that for `COCCn1c(=O)c(-c2cccc(C#N)c2)nc2cnc(N3CCOCC3)nc21`, above 20 µM; that for `CN(C)c1ncnc2ccc(-c3ccccc3C#N)cc12`, above 20 µM. Take `COCC(=O)N1CCC2(CC1)CCN(c1cccc(-c3ccccc3)c1)CC2`: the Potency is above 20 µM.

The values are drawn from PubChem BioAssay (NCATS).
